# Results: PubChem BioAssay AID434939 (The Scripps Research Institute Molecular Screening Center, 2010)
# The whole screen tested about 2,300 compounds, of which about 2,000 (87%) were called active. So high a share suggests a set chosen from earlier hits. These entries were drawn from the full list. Unmarked numbers belong to inactive results. Cut-off read from the data, not from the text of the source: active = activation above about 11%; inactive = the rest.
# Target: Nuclear receptor subfamily 1 group I member 2 (Homo sapiens) (UniProt O75469)
# Sequence (O75469 whole entry, looked up): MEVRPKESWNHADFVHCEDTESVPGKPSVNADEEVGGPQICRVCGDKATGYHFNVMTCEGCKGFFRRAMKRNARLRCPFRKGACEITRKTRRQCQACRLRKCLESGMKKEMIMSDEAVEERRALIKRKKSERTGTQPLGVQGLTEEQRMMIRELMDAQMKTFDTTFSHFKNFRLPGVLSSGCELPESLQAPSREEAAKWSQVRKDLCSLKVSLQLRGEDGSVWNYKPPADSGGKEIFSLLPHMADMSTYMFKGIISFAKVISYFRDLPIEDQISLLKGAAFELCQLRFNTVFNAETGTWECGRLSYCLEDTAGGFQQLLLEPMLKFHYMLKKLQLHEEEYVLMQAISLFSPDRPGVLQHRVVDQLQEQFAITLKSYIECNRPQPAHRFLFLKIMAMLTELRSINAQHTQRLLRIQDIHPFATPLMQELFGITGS
# Experiment: activation of PXR luciferase reporter – cell-based, luciferase luminescence, counter-screen for AHR activator project (AID 434939);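 note: human hepatoma DPX-2 cells expressing full-length human PXR; 0% = DMSO and 100% = reference agonist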
# Settings: at 11.6 µM, stronger effect = higher value
row,SMILES,activation
1,COc1cc(CNCc2ccc3c(c2)OCO3)c([N+](=O)[O-])cc1OC,36.7% (active)
2,CSc1ncccc1C(=O)Nc1nc2ccc(F)cc2s1,11.7% (active)
3,O=C(Nc1cccc(Cl)c1)C1CCCN(c2cnccn2)C1 (stereo not given),29.6% (active)
4,Cc1cc(N2CCOCC2)nc(-c2ccc(Br)cc2)n1,43.3% (active)
5,C/C(=N/NC(=S)Nc1ccccc1)c1ccc2c(c1)OCO2,76.5% (active)
6,CCn1c(NC(=O)c2nn(C)cc2Br)nc2ccccc21,22.6% (active)
7,CCOC(=O)c1nc(-c2ccc3c(c2)OCO3)[nH]c1C,34.2% (active)
8,Cc1c(C(=O)NCC(c2ccco2)N2CCCC2)oc2ccc(Cl)cc12 (stereo not given),56.2% (active)
9,Cc1cccc(NC(=O)c2ccc3ccccc3n2)n1,20.3% (active)
10,CCOC(=O)N1CCN(C(=O)c2cc3c(-c4ccc(Cl)cc4)nn(C)c3s2)CC1,48.9% (active)
11,Cc1nc2sc(C(=O)c3ccccc3)c(N)c2c2c1CCCC2,69.6% (active)
12,COc1ccc(Nc2nc(-c3ccccc3)cs2)cc1,12.8% (active)
13,CC(C)n1ncc2c(C(=O)Nc3ccc(CC#N)cc3)cc(C3CC3)nc21,48.4% (active)
14,O=C(N/N=C/c1c[nH]c2ccccc12)c1cc2ccccc2o1,7.59%
15,Cc1nn2c3cc(N4CCOCC4)ccc3nc2c2ccccc12,63.2% (active)
16,Cc1nn(-c2ccccc2)c2[nH]c(C(F)(F)F)cc(=O)c12,25.8% (active)
17,CCSc1ccccc1C(=O)Nc1ccc2c(c1)OCO2,143% (active)
18,OCCNc1nc(Nc2ccc(Cl)c(Cl)c2)nc2ccccc12,13.8% (active)

row,SMILES,activation
1,O=C(Nc1ccc(Cl)cn1)c1cnn2cccnc12,35.9% (active)
2,NNc1nc2c(Cl)cccc2s1,8.29%
3,Cc1ccc(NC(=O)NNC(=O)c2sccc2-n2cccc2)cc1,27% (active)
4,O=C(Nc1ccc(C(F)(F)F)cc1)c1cccc(-n2cnnn2)c1,16.3% (active)
5,CC(C)n1cnc2c(Nc3cccc(Cl)c3)nc(N(CCO)CCCO)nc21,255% (active)
6,COc1cc2ccccc2cc1C(=O)Nc1ccc(N2CCOCC2)cc1,30.4% (active)
7,Brc1ccc(C2=CC(c3ccco3)n3ncnc3N2)cc1 (stereo not given),15% (active)
8,Brc1ccc(C2CC(c3ccccc3)=Nc3ccccc3N2)cc1 (stereo not given),39.7% (active)
9,CCC(C)NCC(=O)Nc1ccc([N+](=O)[O-])cc1C(=O)Nc1ccccc1F (stereo not given),40.5% (active)
10,C(=N\Nc1ccc2ccccc2n1)/c1ccc2c(c1)OCO2,-10.5%
11,COc1ccccc1Nc1ncnc2c1oc1ccccc12,21.1% (active)
12,Cc1csc(NC(=S)Nc2cccc(Cl)c2)n1,21.6% (active)
13,Cn1c(C(=O)NCCc2ccsc2)cc2c(=O)n(C)c3ccccc3c21,75.7% (active)
14,COc1cc(NC(=O)c2ccc(-c3csc(C)n3)cc2)c(OC)cc1Cl,20.9% (active)
15,COc1cccc(OC)c1C(=O)Nc1ccc(N2CCCCC2)cc1,53.1% (active)
16,O=C(Nc1cc(S(=O)(=O)Nc2ccc(Cl)cc2)ccc1O)c1ccc(F)cc1F,38.8% (active)
17,Cc1ccc(Cl)cc1NC(=O)C1CCCN(c2cnccn2)C1 (stereo not given),41.2% (active)
